From the supplement of paper PMC8975748
Where a name gives a salt, the structure may show the parent alone. ± gives the standard deviation of the averaged measurements.

How the values were obtained:
[1] = tested on: Saccharomyces cerevisiae BY4741 SeMeCo community; experiment: mean cell size (pixel area) (pixels); higher = larger cells; conditions: 10 µM; 24 h; SM minimal medium
Outline: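 Mean cell pixel area per well was measured in a four-plasmid fluorescent community of Saccharomyces cerevisiae BY4741, where every plasmid complements one auxotrophy and carries a fluorescent marker. Cells from an overnight preculture at OD600 = 1.0 were diluted to OD600 = 0.3 and dispensed at 70 µl into 384-well plates acoustically predosed with drug to a final 10 µM in SM medium. Incubation lasted 24 h, followed by paraformaldehyde fixation, automated confocal imaging and analysis in Harmony. Reported figures are averaged over 3 replicates. Same SeMeCo high-content imaging drug screen: Selleck FDA-approved drugs at 10 µM, 24 h in SM medium, 384-well plates, 3 replicates.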

[2] = tested on: Saccharomyces cerevisiae BY4741 SeMeCo community; experiment: z-score of prototroph abundance vs DMSO median; higher = larger share of this subpopulation than in DMSO controls; conditions: 10 µM; 24 h; SM minimal medium; subpopulation (auxotrophy): Prototroph
Outline: (§1)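 Cells of a Saccharomyces cerevisiae BY4741 community, carrying four plasmids that each restored one auxotrophy and encoded a distinct fluorescent protein, were pre-grown overnight to OD600 1.0 and diluted to 0.3. A 70 µl volume was added to 384-well plates acoustically predosed with library drugs (10 µM final) and grown 24 h in minimal SM medium. After paraformaldehyde fixation, automated confocal microscopy was used, with single-auxotroph fluorescent strains for thresholds and autofluorescence correction. The abundance of each subpopulation was scored as a z-score against the vehicle-well median.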

[3] = tested on: Saccharomyces cerevisiae BY4741 SeMeCo community; experiment: z-score of subpopulation abundance vs DMSO median, subpopulation auxotrophic for M; higher = larger share of this subpopulation than in DMSO controls; conditions: 10 µM; 24 h; SM minimal medium; subpopulation (auxotrophy): M
Outline: as §1

[4] = tested on: Saccharomyces cerevisiae BY4741 SeMeCo community; experiment: z-score of subpopulation abundance vs DMSO median, subpopulation auxotrophic for L; higher = larger share of this subpopulation than in DMSO controls; conditions: 10 µM; 24 h; SM minimal medium; subpopulation (auxotrophy): L
Outline: as §1

[5] = tested on: Saccharomyces cerevisiae BY4741 SeMeCo community; experiment: z-score of subpopulation abundance vs DMSO median, subpopulation auxotrophic for U; higher = larger share of this subpopulation than in DMSO controls; conditions: 10 µM; 24 h; SM minimal medium; subpopulation (auxotrophy): U
Outline: as §1

[6] = tested on: Saccharomyces cerevisiae BY4741 SeMeCo community; experiment: z-score of subpopulation abundance vs DMSO median, subpopulation auxotrophic for H; higher = larger share of this subpopulation than in DMSO controls; conditions: 10 µM; 24 h; SM minimal medium; subpopulation (auxotrophy): H
Outline: as §1

[7] = tested on: Saccharomyces cerevisiae BY4741 SeMeCo community; experiment: z-score of subpopulation abundance vs DMSO median, subpopulation auxotrophic for LM; higher = larger share of this subpopulation than in DMSO controls; conditions: 10 µM; 24 h; SM minimal medium; subpopulation (auxotrophy): LM
Outline: as §1

[8] = tested on: Saccharomyces cerevisiae BY4741 SeMeCo community; experiment: z-score of subpopulation abundance vs DMSO median, subpopulation auxotrophic for HU; higher = larger share of this subpopulation than in DMSO controls; conditions: 10 µM; 24 h; SM minimal medium; subpopulation (auxotrophy): HU
Outline: as §1

[9] = tested on: Saccharomyces cerevisiae BY4741 SeMeCo community; experiment: z-score of subpopulation abundance vs DMSO median, subpopulation auxotrophic for HL; higher = larger share of this subpopulation than in DMSO controls; conditions: 10 µM; 24 h; SM minimal medium; subpopulation (auxotrophy): HL
Outline: as §1

[10] = tested on: Saccharomyces cerevisiae BY4741 SeMeCo community; experiment: z-score of subpopulation abundance vs DMSO median, subpopulation auxotrophic for HLU; higher = larger share of this subpopulation than in DMSO controls; conditions: 10 µM; 24 h; SM minimal medium; subpopulation (auxotrophy): HLU
Outline: as §1

[11] = tested on: Saccharomyces cerevisiae BY4741 SeMeCo community; experiment: z-score of subpopulation abundance vs DMSO median, subpopulation auxotrophic for HLM; higher = larger share of this subpopulation than in DMSO controls; conditions: 10 µM; 24 h; SM minimal medium; subpopulation (auxotrophy): HLM
Outline: as §1

[12] = tested on: Saccharomyces cerevisiae BY4741 SeMeCo community; experiment: z-score of subpopulation abundance vs DMSO median, subpopulation auxotrophic for HUM; higher = larger share of this subpopulation than in DMSO controls; conditions: 10 µM; 24 h; SM minimal medium; subpopulation (auxotrophy): HUM
Outline: as §1

[13] = tested on: Saccharomyces cerevisiae BY4741 SeMeCo community; experiment: z-score of subpopulation abundance vs DMSO median, subpopulation auxotrophic for LUM; higher = larger share of this subpopulation than in DMSO controls; conditions: 10 µM; 24 h; SM minimal medium; subpopulation (auxotrophy): LUM
Outline: as §1

[14] = tested on: Saccharomyces cerevisiae BY4741 SeMeCo community; experiment: z-score of subpopulation abundance vs DMSO median, subpopulation auxotrophic for HLUM; higher = larger share of this subpopulation than in DMSO controls; conditions: 10 µM; 24 h; SM minimal medium; subpopulation (auxotrophy): HLUM
Outline: as §1

[15] = tested on: Saccharomyces cerevisiae BY4741 SeMeCo community; experiment: z-score of subpopulation abundance vs DMSO median, subpopulation auxotrophic for UM; higher = larger share of this subpopulation than in DMSO controls; conditions: 10 µM; 24 h; SM minimal medium; subpopulation (auxotrophy): UM
Outline: as §1

[16] = tested on: Saccharomyces cerevisiae BY4741 SeMeCo community; experiment: z-score of subpopulation abundance vs DMSO median, subpopulation auxotrophic for HM; higher = larger share of this subpopulation than in DMSO controls; conditions: 10 µM; 24 h; SM minimal medium; subpopulation (auxotrophy): HM
Outline: as §1

[17] = tested on: Saccharomyces cerevisiae BY4741 SeMeCo community; experiment: z-score of subpopulation abundance vs DMSO median, subpopulation auxotrophic for LU; higher = larger share of this subpopulation than in DMSO controls; conditions: 10 µM; 24 h; SM minimal medium; subpopulation (auxotrophy): LU
Outline: as §1

SMILES | mean cell size [1] | z-score of prototroph abundance [2] | z-score of subpopulation abundance [3] | z-score of subpopulation abundance [4] | z-score of subpopulation abundance [5] | z-score of subpopulation abundance [6] | z-score of subpopulation abundance [7] | z-score of subpopulation abundance [8] | z-score of subpopulation abundance [9] | z-score of subpopulation abundance [10] | z-score of subpopulation abundance [11] | z-score of subpopulation abundance [12] | z-score of subpopulation abundance [13] | z-score of subpopulation abundance [14] | z-score of subpopulation abundance [15] | z-score of subpopulation abundance [16] | z-score of subpopulation abundance [17]
CC(C)c1c(C(=O)Nc2ccccc2)c(-c2ccccc2)c(-c2ccc(F)cc2)n1CC[C@@H](O)C[C@@H](O)CC(=O)O [Atorvastatin Calcium] | 12 ± 0.14 | -7.41 | 0.46 | 0.91 | 0.01 | 7.9 | 2.22 | 7.9 | 6.43 | 8.01 | 9.32 | 7.67 | 4.29 | 4.28 | – | – | –
CCOC(=O)c1ccc(N)cc1 [Benzocaine] | 12.5 ± 0.19 | – | 1.02 | -0.13 | -1.34 | 0.27 | 0.32 | -1.28 | -1.2 | -0.97 | -0.02 | -0.48 | – | -0.38 | -0.58 | – | –
COc1ccc(CC2c3cc(OC)c(OC)cc3CC[N+]2(C)CCC(=O)OCCCCCOC(=O)CC[N+]2(C)CCc3cc(OC)c(OC)cc3C2Cc2ccc(OC)c(OC)c2)cc1OC (stereo unspecified) [Atracurium Besylate] | 12.4 ± 0.24 | -0.17 | -0.87 | 1.52 | -0.48 | 0.57 | 0.79 | 0.23 | 1.4 | 0.55 | 0.51 | 0.71 | 0.45 | -0.07 | – | – | –
Nc1ccc(S(=O)(=O)Nc2ncccn2)cc1 [Sodium sulfadiazine] | 12.42 ± 0.059 | -0.25 | 0.4 | – | 0.32 | -0.33 | 0.18 | -0.58 | 0.08 | 0.17 | -0.23 | -0.68 | 0.15 | 0.02 | -0.13 | 0.17 | –
Cc1nc(NC(=O)N2CCC[C@H]2C(N)=O)sc1-c1ccnc(C(C)(C)C(F)(F)F)c1 [Alpelisib (BYL719)] | 12.6 ± 0.23 | -0.14 | -0.14 | – | 0.93 | 0.36 | -1.01 | 0.49 | – | -0.75 | -0.12 | 0.48 | -0.87 | – | 0.25 | 0.31 | –
COCCOC(=O)C1=C(C)NC(C)=C(C(=O)OC/C=C/c2ccccc2)C1c1cccc([N+](=O)[O-])c1 (stereo unspecified) [Cilnidipine] | – | -0.13 | -1.14 | 0.77 | -0.53 | – | 0.12 | 0.24 | 0.94 | 1.34 | – | 0.37 | -0.1 | – | -0.33 | 0.7 | –
COC(=O)C1=C(C)NC(C)=C(C(=O)OC(C)C)C1c1cccc2nonc12 (stereo unspecified) [Isradipine] | 12.49 ± 0.11 | -0.42 | -0.1 | -0.22 | 0.74 | -0.09 | – | 0.75 | – | 0.04 | – | – | -0.39 | 0.04 | – | -0.24 | –
Cc1ccc2c(Cl)cc(Cl)c(O)c2n1 [Chlorquinaldol] | 14.5 ± 0.18 | -18.8 | 7.61 | – | -6.35 | 9.18 | – | 7.3 | – | 28.9 | 107 | – | 16.2 | 114 | – | – | –
Cc1ccc(S(=O)(=O)NC(=O)NN2CC3CCCC3C2)cc1 (stereo unspecified) [Gliclazide] | 12.6 ± 0.2 | 0.12 | – | -0.2 | -0.1 | -0.29 | -0.15 | -0.25 | – | -0.52 | -0.16 | -0.04 | -0.57 | -0.17 | 0.59 | 0.02 | -0.08
C[n+]1ccccc1C=NO [Pralidoxime Iodide] | – | -0.53 | 0.07 | – | – | -0.39 | 0.72 | -0.21 | 0.06 | -0.23 | 0.32 | 0.13 | 0.18 | 0.03 | 0.29 | 0.77 | –
CCCCCNC(=N)N/N=C/c1c[nH]c2ccc(OC)cc12 [Tegaserod Maleate] | 12.23 ± 0.022 | -1.66 | 1.25 | – | -1.24 | 0.7 | 1.85 | – | 2.5 | 1.26 | 1.63 | 0.89 | – | 1.76 | -0.55 | 1.48 | –
CO/N=C1\C[C@]2(C[C@@H]3C[C@@H](C/C=C(\C)C[C@@H](C)/C=C/C=C4\CO[C@@H]5[C@H](O)C(C)=C[C@@H](C(=O)O3)[C@]45O)O2)O[C@H](/C(C)=C/C(C)C)[C@H]1C [Moxidectin] | 12.4 ± 0.18 | -0.99 | – | 0.29 | 0.66 | 1.63 | 0.55 | 2.12 | 1.14 | 1.24 | 1.14 | 1.33 | 0.37 | -0.1 | 0.37 | 1.1 | 0.03
CO[C@@H]1[C@@H](OC(N)=O)[C@@H](O)[C@H](Oc2ccc3c(O)c(NC(=O)c4ccc(O)c(CC=C(C)C)c4)c(=O)oc3c2C)OC1(C)C [Novobiocin Sodium] | – | -1.53 | -0.26 | -0.72 | 0.65 | 1.97 | -0.47 | 2.61 | 1.28 | 1.49 | – | 2.57 | 1.43 | 0.56 | 0.58 | 1.59 | –
O=C(c1ccccc1)c1ccc2n1CCC2C(=O)O (stereo unspecified) [Ketorolac tromethamine salt] | 12.3 ± 0.19 | 0.48 | 0.27 | – | -0.92 | 0.35 | -0.1 | -0.79 | -0.19 | -0.16 | -0.09 | -0.75 | -0.12 | – | – | -0.41 | –
CCN(CC)CC#CCOC(=O)C(O)(c1ccccc1)C1CCCCC1 (stereo unspecified) [Oxybutynin chloride] | 12.57 ± 0.03 | 1.15 | – | -0.83 | -0.51 | -0.41 | -0.32 | -0.4 | – | -0.57 | -0.24 | -0.97 | -0.46 | -0.26 | -1.11 | 0.06 | -1.2
